Assay results: PubChem BioAssay (NCI)
Compounds without any hit were thinned out: in the full panel of roughly 83,000, 20% have a hit.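 Treatment: one concentration, 48 hours, 96-well format. Scoring: percent growth, with anything below 10 considered active.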 Calls of active or inactive are those of the source.

The compounds below were run on SNB-75 CNS (assay: NCI-60 one-dose screen, 48 h (100 = growth as untreated, 0 = no growth, -100 = all killed)). Settings: 10 µM unless noted.
`CC(=O)N/C(=C1/OC(C(O)C(O)C(O)CO)CN1C)[P+](c1ccccc1)(c1ccccc1)c1ccccc1` (stereo not drawn) was tested, and the growth was 75.3% (inactive). For `COc1ccc(/C=C/C(=O)c2ccc(Nc3nc(Nc4ccc(F)cc4)nc(Nc4ccc(Cl)cc4)n3)cc2)cc1`, the growth was 95.6% (inactive). For `COc1ccc(C2=NN(C(=O)c3cc(OC)c(OC)c(OC)c3)C(c3ccc(N(C)C)cc3)C2)cc1` (stereo not drawn), the growth was 18.1% (inactive). In the case of `O=C1NC(=C(Cl)Cl)/C(=N/S(=O)(=O)NCCc2c[nH]c3ccccc23)N1`, the growth is reported as 78.5% (inactive). `COc1ccc(C/C(C)=C(\c2ccc(O)cc2)c2ccc(OCCN3CCCC3)cc2)cc1` was tested, and the growth was 94.2% (inactive). With `CCOC(=O)NN1CC(O)=C(c2nc(-c3ccc(Br)cc3)cs2)C1=N` the growth was 101% (inactive). With `COC(=O)/C(CCC=C(C)C)=C1\[C@@H](OC(C)=O)C[C@@]2(C)[C@H]1CC(=O)[C@H]1[C@@]3(C)CCC(N4CCCC4)[C@@H](C)[C@@H]3CC[C@@]12C` (stereo partly drawn) the growth was 99.2% (inactive). With `Nc1c(C(=O)Nc2ccccn2)sc2nc3c(cc12)C(O)CCC3` (stereo not drawn) the growth was 12.7% (inactive). For `COc1ccc2nc3cc(Cl)ccc3c(NCCN)c2c1`, the growth was 91.6% (inactive). With `Cc1cc2nc3c4ccccc4n(CCN(C)C)c3nc2cc1C` the growth was 4.8% (active). With `Cc1ccc(C)n1/C=C/n1c(C)ccc1C` the growth was 80.7% (inactive). With `Cc1c2ccccc2nc2c1ccc1cccnc12` the growth was 71.1% (inactive). With `CN1CCN(Cc2ccc(NC(=O)c3cncc(C#Cc4cncc5ncccc45)c3)cc2C(F)(F)F)CC1` the growth was 13.6% (inactive).
